# Assay results taken from the supplement of paper PMC4683952.
# Counter-ions that a name gives are not always drawn. In all, about 1,200 compounds went through this assay and about 50 (4%) showed activity. Rule as the data show it: all actives reach 1.3 or more but so do some inactives. For the sample, actives were picked, then their nearest neighbours and some compounds at random.
# Tested on: Lgr5 (MarsCy1-Lgr5-EGFP, U2OS)
# Test: cell-surface Lgr5 expression (SCi1 fluorescence, background-subtracted) relative to WT DMSO (fold of DMSO control); higher = more Lgr5 at the plasma membrane, active = hit call of the paper
# Conditions: U2OS MarsCy1-Lgr5-EGFP stable; treatment time: overnight; 16 µM; library: Johns Hopkins Clinical Compound Library
row,SMILES,cell-surface Lgr5 expression
1,"CCCCCCN(C)C [N,N-Dimethylhexylamine]",1.05 (inactive)
2,O=NN(CCCl)C(=O)NC1CCCCC1 [Lomustine],1.37 (inactive)
3,CCC(=O)O[C@H]1[C@H](O[C@@H]2[C@@H](C)[C@H](O[C@H]3C[C@@](C)(OC)[C@@H](O)[C@H](C)O3)[C@@H](C)C(=O)O[C@H](CC)[C@@](C)(O)[C@H](O)[C@@H](C)C(=O)[C@H](C)C[C@@]2(C)O)O[C@H](C)C[C@@H]1N(C)C [Erythromycin estolate],0.567 (inactive)
4,CCOc1ccc2nc(S(N)(=O)=O)sc2c1 [Ethoxzolamide (6-Ethoxy-2-benzothiazolesulfonamide)],1.15 (inactive)
5,CCc1cc(Cl)c(OC)c(C(=O)NC[C@@H]2CCCN2CC)c1O [Eticlopride hydrochloride (S)],1.52 (active)
6,CCN1CCCC1CNC(=O)c1cc(S(N)(=O)=O)ccc1OC (racemic) [Sulpiride (+/-)-],1.07 (inactive)
7,O=C([O-])C(=O)[O-].O=C([O-])C(=O)[O-].O=C([O-])C(=O)[O-].[Ce+3].[Ce+3] [Cerium oxalate],1.08 (inactive)
8,COC(=O)c1ccc(O)c2nc3c(C=O)c(O)cc(O)c3nc12 [Lomofungin],0.884 (inactive)
9,COc1ccnc(C[S+]([O-])c2nc3cc(OC(F)F)ccc3[nH]2)c1OC (stereo not drawn) [Pantoprazole],1.01 (inactive)
10,OC(CCCN1CCC(O)(c2ccc(Cl)cc2)CC1)c1ccc(F)cc1 (stereo not drawn) [Haloperidol metabolite II],1.18 (inactive)
11,CCCCCCCCCCCCCCc1ccc(S(=O)(=O)O)cc1.OCl [Oxychlorosene],0.635 (inactive)
12,C[C@@H]1C[C@H]2[C@@H]3CCC4=CC(=O)C=C[C@]4(C)[C@@]3(F)[C@@H](O)C[C@]2(C)[C@H]1C(=O)CO,1.41 (inactive)
13,C[C@H]1C[C@H]2[C@@H]3CCC4=CC(=O)C=C[C@]4(C)[C@@]3(F)[C@@H](O)C[C@]2(C)[C@@]1(O)C(=O)COP(=O)(O)O [Betamethasone sodium phosphate],1.35 (active)
14,CC(=O)OCC(=O)[C@@]1(O)[C@@H](C)C[C@H]2[C@@H]3CCC4=CC(=O)C=C[C@]4(C)[C@@]3(F)[C@@H](O)C[C@@]21C,1.59 (active)
15,CC(=O)OCC(=O)[C@@]1(O)[C@@H](C)C[C@H]2[C@@H]3CCC4=CC(=O)C=C[C@]4(C)[C@@]3(F)[C@@H](O)C[C@@]21C [Betamethasone 21-acetate],1.53 (active)
16,C[C@@H]1C[C@H]2[C@@H]3CCC4=CC(=O)C=C[C@]4(C)[C@@]3(F)[C@@H](O)C[C@]2(C)[C@@]1(O)C(=O)COP(=O)(O)O,1.26 (inactive)
17,C[C@H]1C[C@H]2[C@@H]3CCC4=CC(=O)C=C[C@]4(C)[C@@]3(Cl)[C@@H](O)C[C@]2(C)[C@@]1(O)C(=O)CO [Beclomethasone],1.36 (active)
18,C[C@H]1C[C@H]2[C@@H]3CCC4=CC(=O)C=C[C@]4(C)[C@@]3(F)[C@@H](O)C[C@]2(C)[C@@]1(O)C(=O)CO,1.45 (active)
19,O=P([O-])([O-])O.[K+].[K+] [Potassium phosphate dibasic],1.09 (inactive)

row,SMILES,cell-surface Lgr5 expression
1,O.O.O.O.O.O.[Br-].[Br-].[Sr+2] [Strontium bromide hexahydrate],0.469 (inactive)
2,"Nc1ccc2cc3ccc(N)cc3nc2c1 [Proflavine hemisulfate salt hydrate, powder]",1.06 (inactive)
3,CCCCCCCCCCCCCCCCCC(=O)[O-].CCCCCCCCCCCCCCCCCC(=O)[O-].[Zn+2] [Zinc stearate],0.658 (inactive)
4,C=CC[N+]1([C@H]2C[C@H]3[C@@H]4CC[C@H]5C[C@H](O)[C@@H](N6CCOCC6)C[C@]5(C)[C@H]4CC[C@]3(C)[C@H]2OC(C)=O)CCCC1 [Rocuronium bromide (Zemuron)],1.2 (inactive)
5,CCCCC(C)(O)C/C=C/[C@H]1[C@H](O)CC(=O)[C@@H]1CCCCCCC(=O)OC (mixture of isomers) [Misoprostol],1.07 (inactive)
6,O=C(Cc1cccs1)N[C@@H]1C(=O)N2C(C(=O)O)=C(/C=C/c3ccc([N+](=O)[O-])cc3[N+](=O)[O-])CS[C@H]12 [Nitrocefin],0.867 (inactive)
7,CCOC(C)OCC [Acetal],1.06 (inactive)
8,CC(=O)O[C@]1(C(C)=O)CC[C@H]2[C@@H]3C=C(C)C4=CC(=O)CC[C@]4(C)[C@H]3CC[C@@]21C [Megestrol Acetate],1.29 (inactive)
9,CC(=O)O[C@]1(C(C)=O)CC[C@H]2[C@@H]3C=C(Cl)C4=CC(=O)CC[C@]4(C)[C@H]3CC[C@@]21C [Chlormadinone acetate],1.09 (inactive)
10,C=C1C[C@H]2[C@@H]3C=C(C)C4=CC(=O)CC[C@]4(C)[C@H]3CC[C@]2(C)[C@@]1(OC(C)=O)C(C)=O [Melengestrol acetate],1.58 (active)
11,CO[C@H]1C=CO[C@@]2(C)Oc3c(C)c(O)c4c(O)c(c(C=O)c(O)c4c3C2=O)NC(=O)C(C)=CC=C[C@H](C)[C@H](O)[C@@H](C)[C@@H](O)[C@@H](C)[C@H](OC(C)=O)[C@@H]1C [3-formyl Rifamycin],1.12 (inactive)
12,O=C([O-])[O-].[Ca+2] [Calcium carbonate],0.936 (inactive)
13,COC(=O)Nc1nc2cc([S+]([O-])c3ccccc3)ccc2[nH]1 (stereo not drawn) [Oxfendazole],1.18 (inactive)
14,O=[N+]([O-])c1ccc(O)cc1 [4-Nitrophenol],1.17 (inactive)
15,[Na+].[OH-] [Sodium hydroxide],0.75 (inactive)
16,COc1ccc2cc([C@H](C)C(=O)O)ccc2c1 [Naproxen sodium],1.03 (inactive)
17,COc1ccc2cc(CCC(C)=O)ccc2c1 [Nabumetone],1.32 (active)
18,"COc1ccc(C(=O)c2ccccc2O)c(O)c1 [Dioxybenzone (2,2'-Dihydroxy-4-methoxybenzophenone)]",0.985 (inactive)
19,COc1ccc2cc([C@H](C)C(=O)O)ccc2c1 [Naproxen (s-6-methoxy methyl 2-naphthalene acetic acid)],0.783 (inactive)
